{
  "source": "PubChem BioAssay AID686978",
  "about": "(National Center for Advancing Translational Sciences (NCATS), 2013)",
  "note": "Hit rate of the full screen: of about 420,000 compounds, about 64,000 (15%) were called active. Inconclusive results (about 27%) are left out. These entries were drawn from the full list. A number with no mark means an inactive call. The call rests on the fitted dose curve; in most records, active means well fitted inhibition curve with a large enough effect; inconclusive means small, poorly fitted or top-dose-only effect; inactive means flat fitted curve, though single readings scatter. On the % scale 0 is the no-effect control and ±100 the full control effect; potency means the concentration at half of the fitted maximal effect.",
  "data": [
    {"test": "qHTS for Inhibitors of human tyrosyl-DNA phosphodiesterase 1 (TDP1): qHTS in cells in absence of CPT; further: nearly all actives have a fitted effect of over 55% in size", "conditions": "DT40 Tdp1-/- hTDP1 cells, no CPT, ATP luminescence, 48 h; activity change, negative = growth inhibition: at 46.2 µM (top of the series)", "how_it_was_run": "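Luminescent ATP content (CellTiter-Glo) served as the growth readout. Knockout chicken DT40 cells expressing human TDP1 were exposed to compounds without camptothecin for a minimum 48 hr at 37 °C.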", "units": {"activity change, negative = growth inhibition": "%"}, "values": [
      {"smiles": "O=c1[nH]c(=O)c2nc3ccccc3nc2[nH]1", "activity change, negative = growth inhibition": -8.56},
      {"smiles": "Cc1ccc(N2CC(C(=O)Nc3cc(Cl)ccc3-n3cncn3)CC2=O)cc1", "note": "(centres undefined)", "activity change, negative = growth inhibition": -23.3},
      {"smiles": "Cc1noc(C)c1S(=O)(=O)N(C)C[C@H]1OCCCC[C@@H](C)Oc2ccc(NC(=O)CCCN(C)C)cc2C(=O)N([C@H](C)CO)C[C@@H]1C", "activity change, negative = growth inhibition": -16.3},
      {"smiles": "Cc1ccc(-c2n[nH]c(=S)n2/N=C/c2cc3c(cc2[N+](=O)[O-])OCO3)cc1", "activity change, negative = growth inhibition": -9.24},
      {"smiles": "NC(=NC(=O)c1ccccc1)N1CCOCC1", "activity change, negative = growth inhibition": -7.81},
      {"smiles": "CC(C)(C)C(=O)OCc1nc(-c2ccc(O)c(O)c2)cs1", "Potency": "20.6 µM (active)"},
      {"smiles": "COCCCn1c(CCC(=O)O)ccc1-c1ccc(F)cc1", "activity change, negative = growth inhibition": -4.41},
      {"smiles": "COc1ccc(N2CCN(C(=O)Cn3cnc4sc(C)c(S(=O)(=O)N5CCOCC5)c4c3=O)CC2)cc1", "Potency": "18.4 µM (active)"},
      {"smiles": "CCCC(C)c1nnc(NC(=O)C2CC(=O)N(c3ccc(OCC)cc3)C2)s1", "note": "(centres undefined)", "activity change, negative = growth inhibition": -29.7},
      {"smiles": "COC(=O)c1ccc(C(=O)NC2CC(C)(C)Cc3c2cnn3-c2ccc(F)cc2)nc1", "note": "(centres undefined)", "Potency": "3.66 µM (active)"},
      {"smiles": "Cn1c(=O)[nH]c2c(c(C(=O)O)nn2C)c1=O", "activity change, negative = growth inhibition": 8.92},
      {"smiles": "CS(=O)(=O)Nc1ccccc1C(=O)OCC(=O)NC1CC1", "activity change, negative = growth inhibition": 18.2},
      {"smiles": "O=C(CN1C(=O)COc2ccccc21)Nc1ccc(F)cc1", "activity change, negative = growth inhibition": -26.2},
      {"smiles": "OCCN1CCN(C(=S)c2ccc(-c3ccccc3)cc2)CC1", "activity change, negative = growth inhibition": -17.2},
      {"smiles": "CN(C)S(=O)(=O)c1ccc(N2CCCC2=O)c([N+](=O)[O-])c1", "activity change, negative = growth inhibition": -4.6},
      {"smiles": "Cc1cc2oc(=O)cc(-c3ccccc3)c2c(C)c1-c1ccc(OC(F)(F)F)cc1", "Potency": "20.6 µM (active)"},
      {"smiles": "Cc1cc([N+](=O)[O-])nn1CC(=O)Nc1ccc(Cc2ccncc2)cc1", "activity change, negative = growth inhibition": -26.3},
      {"smiles": "CC(=O)N1CCc2c(sc(NC(=O)CCS(=O)(=O)c3ccccc3)c2C#N)C1", "Potency": "14.6 µM (active)"},
      {"smiles": "CCn1c(SCC(=O)NC2CC2)nnc1-c1ccncc1", "activity change, negative = growth inhibition": 14},
      {"smiles": "COc1ccccc1Nc1nnc(SC(C)C(=O)NC2CC2)s1", "note": "(centres undefined)", "activity change, negative = growth inhibition": 7.34},
      {"smiles": "CC(C)OC(=O)c1ccc(NCc2cc(O)ccc2O)cc1Cl", "Potency": "2.59 µM (active)"},
      {"smiles": "CCOC(=O)CSc1nnc(-c2ccco2)n1C", "activity change, negative = growth inhibition": 2.37},
      {"smiles": "COc1ccc(C2c3c(oc4ccccc4c3=O)C(=O)N2Cc2ccc3c(c2)OCO3)cc1", "note": "(centres undefined)", "activity change, negative = growth inhibition": -15.1},
      {"smiles": "CCOCCCNC(=O)C(NC(=O)Cc1c[nH]c2ccccc12)c1ccc(OC)cc1", "note": "(centres undefined)", "activity change, negative = growth inhibition": -15},
      {"smiles": "CN(C)S(=O)(=O)c1cc(NC(=O)CN2C(=O)NC3(CCCc4ccccc43)C2=O)ccc1Cl", "note": "(centres undefined)", "Potency": "14.6 µM (active)"},
      {"smiles": "C[C@H](NC(=O)c1[nH]cnc1C(=O)Nc1nccs1)c1ccccc1", "activity change, negative = growth inhibition": -19.2},
      {"smiles": "CCOc1cc(C=NNC(=O)CCCC(=O)NN=Cc2ccc(O)c(OCC)c2)ccc1O", "activity change, negative = growth inhibition": -3.64},
      {"smiles": "Cc1cc(C)cc(OCC(=O)NC(C)c2ccccc2)c1", "note": "(centres undefined)", "activity change, negative = growth inhibition": -23.8},
      {"smiles": "CCOC(=O)CN(C(=O)CN1CCOCC1)c1ccc(Br)cc1", "activity change, negative = growth inhibition": -10.1},
      {"smiles": "O=C1CCCCC(=O)c2ccccc2N1", "activity change, negative = growth inhibition": -4.74},
      {"smiles": "CC(NCCc1ccc(S(N)(=O)=O)cc1)C(=O)NCc1ccccc1", "note": "(centres undefined)", "activity change, negative = growth inhibition": 13.9},
      {"smiles": "O=S(=O)(c1ccc(Cl)s1)N1CCC2(CC1)OCCO2", "activity change, negative = growth inhibition": -12.2},
      {"smiles": "CCCC1NC(=S)NC(C)=C1C(C)=O", "note": "(centres undefined)", "activity change, negative = growth inhibition": 5.2},
      {"smiles": "CCOc1ccc(NC(=O)CCS(=O)(=O)c2cccc3nsnc23)cc1", "activity change, negative = growth inhibition": -15.8},
      {"smiles": "Cc1ccc(NC(=O)C2CC(c3ccc(F)cc3)=NO2)cc1", "note": "(centres undefined)", "activity change, negative = growth inhibition": -8.36},
      {"smiles": "CCOc1ccc(NC(=O)Cn2c(C)ccc(C#N)c2=O)cc1", "activity change, negative = growth inhibition": 0.582},
      {"smiles": "CC(=O)c1ccc(N2CCN(c3nc4c(S(=O)(=O)c5ccccc5)nnn4c4ccc(Cl)cc34)CC2)cc1", "activity change, negative = growth inhibition": -23.4},
      {"smiles": "CCCN(CCC)S(=O)(=O)c1ccc(C(=O)Nc2sc3c(c2C(=O)OC)CCN(CC)C3)cc1", "Potency": "20.6 µM (active)"},
      {"smiles": "COc1cccc(/C=N/NC(=O)CNC(=O)c2ccc(S(=O)(=O)N3CCOCC3)cc2)c1OC", "activity change, negative = growth inhibition": -23.8},
      {"smiles": "COC(=O)c1cc(CNC(=O)CC(C)c2ccccc2)ccc1OC", "note": "(centres undefined)", "activity change, negative = growth inhibition": -11.8},
      {"smiles": "O=C(c1ccc2c(c1)C(=O)N(c1ccc(Cl)cc1)C2=O)N1CCN(c2ccccn2)CC1", "activity change, negative = growth inhibition": -13.2},
      {"smiles": "O=c1c2cc([N+](=O)[O-])ccc2nc2n1CCC2", "activity change, negative = growth inhibition": -13.8},
      {"smiles": "CCOC(=O)c1cccc(NC(=O)CCOc2ccccc2)c1", "activity change, negative = growth inhibition": -11.2},
      {"smiles": "O=C(COc1ccc(S(=O)(=O)NCc2ccccc2)cc1)N1CCOCC1", "activity change, negative = growth inhibition": -18.6},
      {"smiles": "Nc1nonc1-c1nc2ccccc2n1CCC(=O)O", "activity change, negative = growth inhibition": -11.1},
      {"smiles": "CCc1nn(CCCC(=O)NCc2ccccc2OC)c(=O)c2cc3occc3n12", "activity change, negative = growth inhibition": -8.88},
      {"smiles": "Cc1cccc(C(C)C)c1NC(=O)COC(=O)C1CC(=O)N(Cc2ccccc2)C1", "note": "(centres undefined)", "activity change, negative = growth inhibition": -25.4},
      {"smiles": "Cc1nc2c(OCc3ccc(Cl)cc3Cl)cccn2c1N(C)CC1CC1", "Potency": "16.4 µM (active)"},
      {"smiles": "CN(CCc1ccccn1)C1CCCN(S(=O)(=O)c2ccccc2Cl)C1", "note": "(centres undefined)", "activity change, negative = growth inhibition": -16.2},
      {"smiles": "Cc1nc(N)[nH]c(=O)c1Oc1cccc(C(F)(F)F)c1", "activity change, negative = growth inhibition": -2.45},
      {"smiles": "Cc1ccc(S(=O)(=O)N(C)C)cc1NC(=O)C1Cc2ccccc2CN1C(=O)c1ccco1", "note": "(centres undefined)", "activity change, negative = growth inhibition": -0.334},
      {"smiles": "COc1ccc(C(=O)NN(C)c2nc(-c3ccccc3)cc(C)c2S(C)(=O)=O)cc1", "Potency": "18.4 µM (active)"},
      {"smiles": "CN1CCN(c2ccc(NC(=O)c3ccc4c(c3)[nH]c(=O)n4Cc3ccc(F)cc3)cc2)CC1", "Potency": "29.1 µM (active)"},
      {"smiles": "c1ccc(CSCCc2ccncc2)cc1", "activity change, negative = growth inhibition": -29.7},
      {"smiles": "Cc1cc(NC(=O)CCC(=O)N(Cc2ccccc2)C(C(=O)NC2CCCC2)c2ccc(C)o2)no1", "note": "(centres undefined)", "activity change, negative = growth inhibition": -28.1},
      {"smiles": "CC(C)C(=O)NCC(c1cccs1)S(=O)(=O)c1ccc(F)cc1", "note": "(centres undefined)", "activity change, negative = growth inhibition": 11.1},
      {"smiles": "COc1ccc(NC(=O)C2C3CCC(O3)C2C(=O)O)cc1OC", "note": "(centres undefined)", "activity change, negative = growth inhibition": 21.9},
      {"smiles": "NS(=O)(=O)c1cccc(NC(=O)COC(=O)c2cc([N+](=O)[O-])ccc2N2CCCC2)c1", "activity change, negative = growth inhibition": -4.81},
      {"smiles": "O=C(CC1SCCNC1=O)Nc1ccc(Cl)cc1", "note": "(centres undefined)", "activity change, negative = growth inhibition": -10.1},
      {"smiles": "COc1cc2nc(Cl)nc(NCCO)c2cc1OC", "activity change, negative = growth inhibition": -16.5},
      {"smiles": "COc1ccc(-c2c3c(=O)n(C)c(=O)n(C)c3c3c(C)nc4ccccc4n23)cc1", "Potency": "20.6 µM (active)"},
      {"smiles": "CCc1ccc(N(CC(=O)NCc2cccnc2)S(=O)(=O)c2ccccc2)cc1", "activity change, negative = growth inhibition": -24.9},
      {"smiles": "Cc1nc(-c2ccccc2)sc1C(=O)/C=C/c1ccccc1", "Potency": "18.4 µM (active)"},
      {"smiles": "CC(=O)CCC(=O)c1ccc2ccccc2c1", "activity change, negative = growth inhibition": -2.51},
      {"smiles": "COc1c(C(=O)N2CCCC2)ccc2ccccc12", "activity change, negative = growth inhibition": -25.1},
      {"smiles": "C[C@H](NC(=O)[C@@H]1CCCN1C(=O)[C@@H]1CCCN1C(=O)c1ccccc1)c1ccccc1", "activity change, negative = growth inhibition": -23.5},
      {"smiles": "COc1ccccc1CNS(=O)(=O)CC12CCC(CC1=O)C2(C)C", "note": "(centres undefined)", "activity change, negative = growth inhibition": 3.54},
      {"smiles": "CCS(=O)(=O)N1CCC(n2c(C)nc3cccnc32)CC1", "activity change, negative = growth inhibition": -0.165},
      {"smiles": "CC(=O)NC1CC2CCCC(C1)N2CC(=O)Nc1ccccc1", "note": "(centres undefined)", "activity change, negative = growth inhibition": 2.41}
    ]}
  ]
}
